Results filed as inconclusive are left out. Where a call stands in place of a potency, no number is given. The source made the active and inactive calls. Calls come from the whole dose curve; as a rule, active = well fitted curve in the direction sought with a large enough effect; inconclusive = small, poorly fitted or top-dose-only effect, or another doubt; inactive = no such curve, though single readings can be large; an effect the other way counts as inactive or inconclusive.

Calcium and integrin-binding protein 1 (Homo sapiens), sequence (Q99828 whole entry, looked up): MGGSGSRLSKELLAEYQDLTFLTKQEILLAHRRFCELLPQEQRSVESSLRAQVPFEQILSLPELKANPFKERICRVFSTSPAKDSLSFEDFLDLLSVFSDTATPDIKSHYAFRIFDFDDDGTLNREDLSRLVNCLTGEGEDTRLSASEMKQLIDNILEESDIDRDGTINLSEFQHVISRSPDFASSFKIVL

One assay has as its system Zika virus NS2B-NS3 protease (linked construct). Put plainly: Primary screen NINDS Rhodamine qHTS for Zika virus inhibitors (AID 1347160). Note: nearly all actives have a fitted effect of over 55% in size. The conditions noted are these: purified NS2B-NS3 protease, Rhodamine110 substrate fluorescence; series mostly up to 57.1 µM. The gist of the method:
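Single-chain NS2B-NS3 protease, 25 nM, pH 8.0; compounds preincubated 15 min. Activity: Rhodamine110 release from 1.5 microM substrate over 15 min, room temperature, data fitted to 4-parameter Hill.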
(In general: In qHTS, concentration-response curves come from the screen itself.)
As for `C=CC(C)(C)C12C=C(O)C(=O)N3/C(=C\c4cnc[nH]4)C(=O)NC31N(OC)c1ccccc12` (stereo not drawn), the Potency result was “inactive”.
Turning to `CC1=CC2/C=C(\C)CCC(O)C(O)C(O)CC(=O)C23C(=O)NC(CC(C)C)C3C1C` (stereo not drawn), the Potency result is “inactive”.
As to `O=C(NCCN1CCC2(CC1)C(=O)NCN2c1cccc(F)c1)c1ccc2ccccc2c1`, the Potency result is “inactive”.
`CN(C(=O)CN1C(=O)COc2cc(Cl)c(Cl)cc21)[C@@H](CN1CCCC1)c1ccc(-c2cccc(C(N)=O)c2)cc1`: the Potency entry is “inactive”.

The next assay concerns the target Calcium and integrin-binding protein 1 (Homo sapiens) (UniProt Q99828). Put plainly: Primary qHTS for Identification of Calcium Integrin Binding Protein 1 (CIB1) Competitor (AID 1508620).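 Note: GST tagged CIB1 binding a fluorescein labelled alphaIIb integrin peptide tracer; top concentration of the series differs between compounds.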 The conditions noted are these: CIB1-GST / FITC-alphaIIb peptide fluorescence polarization; series mostly up to 114 µM. The gist of the method: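 Fluorescence polarization competition: CIB1-GST (1 uM final) preincubated with compound 15 min at room temperature, then FITC-labeled alphaIIb peptide (100 nM final) added for another 15 min. Polarization read at Ex 480/Em 540.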
In the case of `FC(F)(F)c1ccc(N2CCNCC2)nc1Cl`, the Potency entry is “inactive”.
For `CC1=CC2/C=C(\C)CCC(O)C(O)C(O)CC(=O)C23C(=O)NC(CC(C)C)C3C1C` (stereo not drawn), the Potency entry was “inactive”.
As for `O=C(NCCN1CCC2(CC1)C(=O)NCN2c1cccc(F)c1)c1ccc2ccccc2c1`, the Potency entry was “inactive”.
On to `CN(C(=O)CN1C(=O)COc2cc(Cl)c(Cl)cc21)[C@@H](CN1CCCC1)c1ccc(-c2cccc(C(N)=O)c2)cc1`, for which the Potency entry was “inactive”.

The record behind these values is PubChem BioAssay (NCATS).
